Reference: the supplement of paper PMC11732987, “Enantioselective OTUD7B fragment discovery through chemoproteomics screening and high-throughput optimisation” (Communications Chemistry, 2025)

Key:
Assay in all cases: log2 ratio of Biotin-Ahx-Ub-VS probe labelling (compound/DMSO); higher = less target engagement, active = hit call of the paper (q ≤ 0.05, log2 ratio ≤ -1)
Conditions in all cases: treatment time: 3 h
[1] = compound: CCC1N(CCc2sccc12)C(=O)CCl
Summary of the method: (§1)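 HEK293T lysate (495 µg per sample, in Tris/CHAPS/IGEPAL buffer with protease inhibitors) was exposed in triplicate to compound at 50 or 200 µM, or to DMSO, for 3 h, then to Biotin-Ahx-Ub-VS (0.5 µM final) for 1 h. The labelled DUBs were enriched on NeutrAvidin, digested with LysC and trypsin, and analysed by diaPASEF LC-MS/MS. Average base-two log ratios of compound over DMSO came from median-normalised label-free quantities by unpaired t-test. Only proteins with at least 2 unique peptides were used.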

[2] = compound: CN1c2ccccc2C(CS1(=O)=O)NC(=O)CCl
Summary of the method: as §1

[3] = compound: Cl.ClCC(=O)N1CCc2ncncc2C1
Summary of the method: as §1

[4] = compound: Cl.Cn1ncc2C(CCCc12)NC(=O)CCl
Summary of the method: as §1

[5] = compound: ClCC(=O)NC1CCOc2ccccc12
Summary of the method: as §1

[6] = compound: ClCC(=O)NC1CCCc2ccccc12
Summary of the method: (§2)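 Each value is an average ratio of compound to vehicle, calculated by unpaired t-test. Lysate from HEK293T cells (495 µg per sample) was incubated in triplicate with compound over a concentration range or vehicle for 3 h and then with Biotin-Ahx-Ub-VS (0.5 µM final) for 1 h. Probe-labelled deubiquitinases were captured on NeutrAvidin, digested and run by diaPASEF LC-MS/MS, with Spectronaut label-free quantities normalised to the global median. Ratios are log2, and only proteins with at least two unique peptides were used.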

[7] = compound: ClCC(=O)N[C@@H]1CCCc2ccccc12
Summary of the method: as §2

[8] = compound: ClCC(=O)N[C@H]1CCCc2ccccc12
Summary of the method: as §2

[9] = compound: CCC1N(CCc2cc(OC)c(Cl)cc12)C(=O)CCl
Summary of the method: as §1

[10] = compound: CCCC1N(CCc2cc(OC)c(OC)cc12)C(=O)CCl
Summary of the method: as §1

Measured: log2 ratio of Biotin-Ahx-Ub-VS probe labelling

UniProt Q9P2H5
Sequence of UniProt Q9P2H5 (Q9P2H5 whole entry): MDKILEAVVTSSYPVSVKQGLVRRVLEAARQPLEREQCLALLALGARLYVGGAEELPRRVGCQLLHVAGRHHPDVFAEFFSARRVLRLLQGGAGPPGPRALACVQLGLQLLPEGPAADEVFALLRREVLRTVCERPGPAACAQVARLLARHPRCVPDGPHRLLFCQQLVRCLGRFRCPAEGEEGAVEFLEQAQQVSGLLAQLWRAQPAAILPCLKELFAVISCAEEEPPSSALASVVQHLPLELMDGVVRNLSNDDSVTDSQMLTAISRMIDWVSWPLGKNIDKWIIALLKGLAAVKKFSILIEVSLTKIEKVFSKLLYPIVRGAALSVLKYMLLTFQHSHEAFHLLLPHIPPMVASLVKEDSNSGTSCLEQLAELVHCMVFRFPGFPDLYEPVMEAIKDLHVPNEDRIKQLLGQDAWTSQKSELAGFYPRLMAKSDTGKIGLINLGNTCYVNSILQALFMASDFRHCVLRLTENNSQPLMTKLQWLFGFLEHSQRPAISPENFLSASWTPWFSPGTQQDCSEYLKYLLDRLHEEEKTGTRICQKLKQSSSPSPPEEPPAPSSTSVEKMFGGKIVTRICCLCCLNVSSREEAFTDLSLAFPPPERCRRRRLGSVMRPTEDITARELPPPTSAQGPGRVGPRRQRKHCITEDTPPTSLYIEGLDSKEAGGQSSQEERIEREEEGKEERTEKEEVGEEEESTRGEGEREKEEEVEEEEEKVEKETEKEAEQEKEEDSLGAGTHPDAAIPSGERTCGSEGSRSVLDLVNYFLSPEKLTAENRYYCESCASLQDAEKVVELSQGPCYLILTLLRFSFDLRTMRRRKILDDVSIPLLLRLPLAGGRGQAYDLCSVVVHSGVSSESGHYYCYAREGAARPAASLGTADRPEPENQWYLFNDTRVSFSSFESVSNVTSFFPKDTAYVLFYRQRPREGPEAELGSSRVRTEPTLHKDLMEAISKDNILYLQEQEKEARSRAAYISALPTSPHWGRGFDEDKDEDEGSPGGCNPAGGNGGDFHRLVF
inactive: [1]; compound concentration: 50uM -0.0377 | [1]; compound concentration: 200uM 0.00874 | [2]; compound concentration: 50uM -0.392 | [2]; compound concentration: 200uM -0.0291 | [3]; compound concentration: 50uM -0.175 | [3]; compound concentration: 200uM -0.43 | [4]; compound concentration: 50uM 0.0391 | [4]; compound concentration: 200uM 0.177 | [5]; compound concentration: 50uM -0.286 | [5]; compound concentration: 200uM -0.188 | [6]; compound concentration: 0.78uM -0.0934 | [6]; compound concentration: 1.56uM -0.117 | [6]; compound concentration: 3.13uM -0.133 | [6]; compound concentration: 6.25uM -0.0237 | [6]; compound concentration: 12.5uM -0.00833 | [6]; compound concentration: 25uM -0.293 | [6]; compound concentration: 50uM -0.0682 | [6]; compound concentration: 100uM -0.133 | [6]; compound concentration: 200uM -0.168 | [7]; compound concentration: 0.78uM -0.164 | [7]; compound concentration: 1.56uM -0.0308 | [7]; compound concentration: 3.13uM -0.0316 | [7]; compound concentration: 6.25uM -0.151 | [7]; compound concentration: 12.5uM -0.2 | [7]; compound concentration: 25uM -0.0579 | [7]; compound concentration: 50uM 0.05 | [7]; compound concentration: 100uM -0.00994 | [7]; compound concentration: 200uM -0.0974 | [8]; compound concentration: 0.78uM 0.0582 | [8]; compound concentration: 1.56uM -0.146 | [8]; compound concentration: 3.13uM -0.121 | [8]; compound concentration: 6.25uM -0.0964 | [8]; compound concentration: 12.5uM -0.172 | [8]; compound concentration: 25uM -0.164 | [8]; compound concentration: 50uM -0.0898 | [8]; compound concentration: 100uM -0.0993 | [8]; compound concentration: 200uM 0.0345 | [9]; compound concentration: 50uM 0.132 | [9]; compound concentration: 200uM -0.452 | [10]; compound concentration: 50uM -0.52 | [10]; compound concentration: 200uM -0.532

USP4 (UniProt Q13107)
Sequence of UniProt Q13107 (Q13107 whole entry): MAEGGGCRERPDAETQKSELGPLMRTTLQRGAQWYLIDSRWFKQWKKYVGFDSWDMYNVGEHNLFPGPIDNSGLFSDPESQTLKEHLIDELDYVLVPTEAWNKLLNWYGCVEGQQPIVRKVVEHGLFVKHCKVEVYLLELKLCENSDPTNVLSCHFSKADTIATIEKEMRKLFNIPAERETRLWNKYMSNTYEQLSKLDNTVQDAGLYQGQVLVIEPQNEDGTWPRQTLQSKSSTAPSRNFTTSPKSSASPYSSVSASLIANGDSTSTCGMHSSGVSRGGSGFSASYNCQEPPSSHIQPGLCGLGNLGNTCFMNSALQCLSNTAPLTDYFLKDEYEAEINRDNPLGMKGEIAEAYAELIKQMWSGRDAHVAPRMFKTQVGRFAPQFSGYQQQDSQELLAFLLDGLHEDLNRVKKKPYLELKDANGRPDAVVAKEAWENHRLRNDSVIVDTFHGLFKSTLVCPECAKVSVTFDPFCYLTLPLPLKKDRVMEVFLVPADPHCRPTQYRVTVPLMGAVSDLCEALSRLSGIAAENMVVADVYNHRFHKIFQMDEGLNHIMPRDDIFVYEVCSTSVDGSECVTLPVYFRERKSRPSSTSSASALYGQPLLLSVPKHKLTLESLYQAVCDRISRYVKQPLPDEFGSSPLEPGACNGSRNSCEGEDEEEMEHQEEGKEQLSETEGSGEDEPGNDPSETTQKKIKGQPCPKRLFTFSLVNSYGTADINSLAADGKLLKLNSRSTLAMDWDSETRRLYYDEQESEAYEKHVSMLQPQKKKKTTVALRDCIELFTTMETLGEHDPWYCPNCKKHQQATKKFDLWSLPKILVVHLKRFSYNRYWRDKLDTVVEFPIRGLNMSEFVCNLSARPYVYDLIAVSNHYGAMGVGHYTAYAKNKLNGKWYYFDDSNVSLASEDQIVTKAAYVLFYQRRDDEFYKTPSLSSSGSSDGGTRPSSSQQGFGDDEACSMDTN
active: [3]; compound concentration: 200uM -1.33 | [9]; compound concentration: 50uM -1.04
inactive: [1]; compound concentration: 50uM -0.339 | [1]; compound concentration: 200uM -0.482 | [2]; compound concentration: 50uM -0.215 | [2]; compound concentration: 200uM 0.178 | [3]; compound concentration: 50uM -0.548 | [4]; compound concentration: 50uM -0.0561 | [4]; compound concentration: 200uM 0.256 | [5]; compound concentration: 50uM 0.078 | [5]; compound concentration: 200uM -0.359 | [6]; compound concentration: 0.78uM 0.169 | [6]; compound concentration: 1.56uM 0.0194 | [6]; compound concentration: 3.13uM 0.211 | [6]; compound concentration: 6.25uM 0.184 | [6]; compound concentration: 12.5uM 0.134 | [6]; compound concentration: 25uM 0.0663 | [6]; compound concentration: 50uM -0.0777 | [6]; compound concentration: 100uM -0.146 | [6]; compound concentration: 200uM 0.149 | [7]; compound concentration: 0.78uM 0.155 | [7]; compound concentration: 1.56uM 0.0643 | [7]; compound concentration: 3.13uM 0.0496 | [7]; compound concentration: 6.25uM -0.232 | [7]; compound concentration: 12.5uM -0.312 | [7]; compound concentration: 25uM 0.121 | [7]; compound concentration: 50uM -0.0633 | [7]; compound concentration: 100uM 0.0515 | [7]; compound concentration: 200uM -0.637 | [8]; compound concentration: 0.78uM 0.0773 | [8]; compound concentration: 1.56uM 0.0727 | [8]; compound concentration: 3.13uM 0.172 | [8]; compound concentration: 6.25uM -0.243 | [8]; compound concentration: 12.5uM 0.0883 | [8]; compound concentration: 25uM -0.0943 | [8]; compound concentration: 50uM 0.0929 | [8]; compound concentration: 100uM -0.0812 | [8]; compound concentration: 200uM -0.126 | [9]; compound concentration: 200uM 0.334 | [10]; compound concentration: 50uM -0.121 | [10]; compound concentration: 200uM -0.75
